Screening data as filed in PubChem.
Shown are actives, neighbours in structure and some others; about 5.2% of the full set was active somewhere.
APOBEC3G inh: APOBEC3G (human) deaminase inhibition; inhibition, % at 20 µM; Q9HC16; AID 493012; hit rate 0.28% among 330,000; recombinant A3G, ssDNA deamination FAM/TAMRA fluorescence;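 active = inhibition of at least 40% at 20 µM, with no more than 30% in the related APOBEC3A deaminase screen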
Target sequence (Q9HC16 whole entry, looked up): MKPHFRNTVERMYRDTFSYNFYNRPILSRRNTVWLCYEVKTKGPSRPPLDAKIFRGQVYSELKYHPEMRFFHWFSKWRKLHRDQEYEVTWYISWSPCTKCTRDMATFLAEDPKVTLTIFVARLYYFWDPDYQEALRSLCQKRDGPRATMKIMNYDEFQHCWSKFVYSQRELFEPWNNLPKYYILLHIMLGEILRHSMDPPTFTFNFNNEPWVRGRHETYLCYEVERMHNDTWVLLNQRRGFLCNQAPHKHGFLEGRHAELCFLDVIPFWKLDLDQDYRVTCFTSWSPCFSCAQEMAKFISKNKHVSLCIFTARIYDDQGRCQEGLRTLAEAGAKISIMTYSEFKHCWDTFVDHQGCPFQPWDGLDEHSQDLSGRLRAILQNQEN
CendR NRP1 mod: modulators of CendR peptide binding to human neuropilin-1 | inhibition, % at 25 µM | AID 602438 | hit rate 0.85% among 360,000 | O14786 | FAM-RPARPAR peptide binding to NRP-1, fluorescence polarization;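 active = inhibition or corrected inhibition above about 18%, plus a signal ratio from 0.5 to 1.5, limit read from the data, passing the limit was not always enough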
A3A deaminase: blocks human APOBEC3A ssDNA deamination; AID 493011; hit rate 0.41% among 330,000; P31941; inhibition, % at 20 µM; recombinant A3A, FAM/TAMRA ssDNA deamination fluorescence;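 active = at least 40% inhibition at 20 µM here, with at most 30% in a related deaminase screen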
PfM18AAP inh: blocks P. falciparum M18 aspartyl aminopeptidase | recombinant PfM18AAP, H-Glu-NHMec fluorogenic cleavage | inhibition, % at 7.35 µM | hit rate 1.2% among 290,000;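 active = inhibition above the campaign mean inhibition over all tested compounds plus 3 SD, cut at about 28% in these data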
CR mimetic SO: lowers age-related superoxide in aged yeast cells. S. cerevisiae aged cells, superoxide DHE fluorescence; stronger effect = lower value. superoxide response (% of plate mean), % at 10 µM. hit rate 0.18% among 330,000;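 active = superoxide response under a set limit, about three screen SD below normal, cut at about 65% in these data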;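 note: yeast aged for seven days with compound at 30 °C before DHE staining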
ALR H2O2 inh: human ALR oxidase inhibition via reduced H2O2; inhibition, % (no concentration beside the values); hit rate 3.8% among 290,000; purified ALR, DTT oxidation, H2O2 HRP-luminol luminescence; P55789;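 active = mean replicate inhibition above about 79%, with every replicate also reaching it, limit read from the data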
Target sequence (P55789 whole entry, looked up): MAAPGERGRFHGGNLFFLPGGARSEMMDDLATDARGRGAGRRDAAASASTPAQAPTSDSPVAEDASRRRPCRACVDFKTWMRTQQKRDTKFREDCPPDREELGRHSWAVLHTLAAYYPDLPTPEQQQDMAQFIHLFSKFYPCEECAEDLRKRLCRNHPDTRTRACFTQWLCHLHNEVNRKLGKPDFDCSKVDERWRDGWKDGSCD
Of the large screens only hits and unclear results are named; the others gave an inactive call.

O=C(Nc1ccccc1N1CCCC1)c1cccnc1	ALR H2O2 inh 98
CCOC(=O)N1CCC(NC(=O)CS(=O)Cc2nc(-c3ccccc3C)oc2C)CC1 (stereo not drawn)	ALR H2O2 inh 99
Cn1ccnc1SCc1cccc([N+](=O)[O-])c1	ALR H2O2 inh 98
OCCCn1c(C2CCCN2c2nc(-c3ccc(Cl)cc3)cs2)nc2cc(Cl)c(N3CCCCC3)cc21 (stereo not drawn)	CendR NRP1 mod 30 (no result: PfM18AAP inh)
O=C(CCN1CCN(c2ccccc2)CC1)N/N=C/c1ccccc1O	ALR H2O2 inh 84
COc1ccc(CC(=O)NCc2n[nH]c(=S)n2C)cc1	ALR H2O2 inh 97
Cc1cc(Br)ccc1OCc1nc(-c2cccnc2)no1	none
CCCn1c(=N)n(CC(=O)OCC)c2ccccc21	none
COc1ccccc1NC1=C(C)C(=O)CC1	none
CCc1nnc(NC(=O)CSc2nnc(C)c(=O)n2N)s1	ALR H2O2 inh 95
COCCNC(=O)C(c1cccs1)N(C(=O)Cn1nnc2ccccc21)c1ccc2c(c1)OCO2 (stereo not drawn)	none
CCOC(=O)CNC(=O)CSc1nc(Cc2cccs2)nc2ccccc12	ALR H2O2 inh 78.7
Cc1cccc(C(=O)N/N=C/c2coc3ccccc3c2=O)c1	ALR H2O2 inh 88.6
C[C@@H]1O[C@@H](OC[C@@H]2O[C@H](Oc3c(-c4ccc(O)cc4)oc4cc(O)cc(O)c4c3=O)[C@@H](O)[C@H](O)[C@H]2O)[C@H](O)[C@H](O)[C@H]1O	ALR H2O2 inh 80 (no result: PfM18AAP inh)
Cc1cccc(NC(=O)c2ccc(Cl)c(S(=O)(=O)N3CCCC3)c2)n1	none
Cc1cc(OCc2cc(C(=O)NCc3csc(C(C)C)n3)no2)cc(C)c1Cl	none
O=[N+]([O-])c1ccc(-n2nnnc2CN2CCCCC2)cc1	CendR NRP1 mod 24
COc1c2ccc(C(=O)NCc3cc(C(F)(F)F)cc(C(F)(F)F)c3)cc2nn1C	CendR NRP1 mod 27.5 (no result: CR mimetic SO)
COc1cc(OC)cc(C(=O)NCc2n[nH]c(=S)n2-c2ccccc2OC)c1	none
C=CCNc1nc2c3ccccc3n(C(C)=O)c2s1	ALR H2O2 inh 96.3
CC(=O)Nc1sc(N/N=C\c2ccc(O)cc2)nc1-c1cccs1	ALR H2O2 inh 91
CC(=O)Oc1ccc(NC(=O)Cc2ccccc2)cc1	none
O=C(CSc1nc(-c2ccccc2)cs1)N1CCc2ccccc21	none
NNC(=S)Nc1ccc(S(=O)(=O)N2CCOCC2)cc1	ALR H2O2 inh 98
CCC(C)N(C(=O)COC(=O)CSc1ccc(C)c(C)c1)C1CCS(=O)(=O)C1 (stereo not drawn)	none (no result: PfM18AAP inh)
CCCCS(=O)(=O)/C=C\C=C/S(=O)(=O)CCCC	ALR H2O2 inh 98
S=c1[nH]nc(Cc2c[nH]c3ccccc23)o1	none
CCc1nc(SCc2ccc(F)cc2)[nH]c(=O)c1C#N	ALR H2O2 inh 98.2
COCCCNC(=O)C(=O)Nc1cc2c3c(c1)CCC(=O)N3CCC2	none
Cc1cccc(NC(=O)CCS(=O)(=O)c2ccc(Br)cc2)c1	none (no result: ALR H2O2 inh)
CCN(CC)c1ccc(N=Cc2c(C)[nH]c3ccccc23)cc1	ALR H2O2 inh inconclusive
O=C(O)c1ccccc1-c1c2cc(I)c(=O)c(I)c-2oc2c(I)c(O)c(I)cc12	ALR H2O2 inh 82 (no result: PfM18AAP inh)
CCN(CC)CC(=O)Nc1sc(C)cc1C(=O)c1ccc(C)cc1	none
CCCOc1ccc(C(C)=O)cc1CSc1nc(O)cc(=O)[nH]1	ALR H2O2 inh 99
Nc1ccc(N2CCCCC2)c2nonc12	CendR NRP1 mod 29
O=C(CCNC(=O)N1CC(=O)Nc2ccccc21)NCCc1ccc(Cl)cc1	none (no result: APOBEC3G inh, A3A deaminase, PfM18AAP inh, CR mimetic SO, ALR H2O2 inh)
COc1ccc(/C=N/Nc2nc(C)c([N+](=O)[O-])c(N(C)c3ccccc3)n2)cc1OC	CendR NRP1 mod 28.3
CC1=C(C)CC2(SC1)C(=O)N(c1ccccc1)N=C2N (stereo not drawn)	ALR H2O2 inh 94
CC1CN(C)CCC1OC(=O)c1ccccc1 (stereo not drawn)	none
C/C(=N\Nc1ccc([N+](=O)[O-])cc1)c1ccc(O)cc1	ALR H2O2 inh 99.4
Nc1nnc(SCC(=O)Nc2cc(S(=O)(=O)N3CCOCC3)ccc2Cl)s1	none
O=C(NCC1CCCO1)c1ccccc1NS(=O)(=O)c1cccs1 (stereo not drawn)	none
COC(=O)c1ccc(CNCC(=O)Nc2ccc(C(=O)OC)cc2)cc1	none
Cc1cc(C(=O)CCC(=O)Nc2ccc(S(N)(=O)=O)cc2)c(C)s1	none (no result: PfM18AAP inh)
CC(C)CC(=O)Nc1ccc(C(=O)COC(=O)C2CC(=O)N(Cc3ccccc3)C2)cc1 (stereo not drawn)	none (no result: PfM18AAP inh, ALR H2O2 inh)
Cc1c(NC(=O)CN2CCCc3ccccc32)c(=O)n(-c2ccccc2)n1C	none
O=C(NCC1CC1)c1ccc(Nc2nc3ccc(Br)cc3[nH]2)cc1	ALR H2O2 inh 98
COc1cc(NC(=O)CSc2nnc(-c3cc(C)on3)o2)cc(OC)c1	none
CCCCN(CCCNC(=O)C1CCN(S(=O)(=O)CC)CC1)c1ccccc1	ALR H2O2 inh 99
O=[N+]([O-])c1ccc(Nc2ccccc2O)c2nonc12	ALR H2O2 inh 99
COCCn1c(=O)[nH]c2cc(C(=O)Nc3cc(C)cc(C)c3)ccc2c1=O	none
COc1ccc(N2CCN(C(=O)CCC(=O)N3CCOc4ccc(C)cc43)CC2)cc1	ALR H2O2 inh 97
O=C(CSc1nnc(-c2cccs2)o1)OC1CCCCC1	CendR NRP1 mod 33.7
O=C(CN1CCN(c2ccc(O)cc2)CC1)NC(=O)NCc1ccco1	ALR H2O2 inh 98
COC(=O)C1=C(C)N(Cc2ccc(C)cc2)C(=O)/C1=C\c1ccc(O)c(OC)c1	none
COc1ccc(-c2nc(SC(C)C(=O)Nc3ccc(NC(C)=O)cc3)n[nH]2)cc1 (stereo not drawn)	ALR H2O2 inh 98 (no result: PfM18AAP inh)
Cc1cccc(-c2nsc(SCC(=O)c3ccc(Cl)cc3)n2)c1	CendR NRP1 mod 45
COc1ccc([N+](=O)[O-])c(S(=O)(=O)c2ccc(Cl)cc2)n1	ALR H2O2 inh 75
COCCSc1ccccc1C(=O)NCc1ccco1	PfM18AAP inh 29.9
CN(Cc1nc2ccccc2c(=O)[nH]1)C(=O)COc1ccccc1Cc1ccccc1	CendR NRP1 mod 31 (no result: PfM18AAP inh)
CC(C)CNC(=O)NC1C(NC(=O)NCC(C)C)N(C)C(=O)N1C (stereo not drawn)	none
O=[N+]([O-])c1ccc(N2CCN(S(=O)(=O)c3cnc[nH]3)CC2)cc1	none
CCCCOC(=O)Nc1ccc(S(=O)(=O)Nc2ncccn2)cc1	none
O=C(Nc1ccc(SC(F)F)cc1)c1ccccc1F	ALR H2O2 inh 99
O=S1(=O)CC=C(CSC(=S)NC2CCS(=O)(=O)C2)C1 (stereo not drawn)	ALR H2O2 inh 99
C#CCOCCOCCOCCNc1nc(N2CCN(C(=O)[C@H]([C@@H](C)O)n3cc(CCCCN)nn3)CC2)nc(N2CCN(C(=O)[C@H](Cc3ccc(O)cc3)n3cc(CCO)nn3)CC2)n1	CendR NRP1 mod 22.2
Cc1ccc(NC2CCCN(C(=O)c3ccoc3)C2)cc1C (stereo not drawn)	ALR H2O2 inh 99
